Measurements as given in the supplement of paper PMC6089552.
The campaign covered roughly 3,200 compounds. About 300 (9.4%) showed activity. The entries come from a sample that favours actives as a whole.

Tested on: A673/TR/shEF
Assay: cell viability (LOESS-normalised, relative to median of negative controls) (log2 ratio); higher = more viable cells (less compound effect), active = hit call of the paper (over 3 MAD below the median)
Conditions: treatment time: 72 h
Summary of the method: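 For three days, A673/TR/shEF Ewing sarcoma cells in 384-well plates (1,500 per well) were treated with library compounds at two or more concentrations or with DMSO controls, after doxycycline had been added or withheld 24 h beforehand to induce EWS-FLI1 shRNA knockdown. Viability was read by CellTiter-Glo luminescence on an Envision reader. The data were LOESS-corrected per plate, divided by the median of negative controls and log2-transformed.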

[1] = 0.025 µM, library screen: screen1, EWS-FLI1 expression: high (no doxycycline)
[2] = 0.025 µM, library screen: screen1, EWS-FLI1 expression: low (doxycycline-induced shRNA knockdown)
[3] = 0.25 µM, library screen: screen1, EWS-FLI1 expression: high (no doxycycline)
[4] = 0.25 µM, library screen: screen1, EWS-FLI1 expression: low (doxycycline-induced shRNA knockdown)
[5] = 2.5 µM, library screen: screen1, EWS-FLI1 expression: high (no doxycycline)
[6] = 2.5 µM, library screen: screen1, EWS-FLI1 expression: low (doxycycline-induced shRNA knockdown)
[7] = 25 µM, library screen: screen1, EWS-FLI1 expression: high (no doxycycline)
[8] = 25 µM, library screen: screen1, EWS-FLI1 expression: low (doxycycline-induced shRNA knockdown)
[9] = 0.25 µM, library screen: screen2, EWS-FLI1 expression: high (no doxycycline)
[10] = 0.25 µM, library screen: screen2, EWS-FLI1 expression: low (doxycycline-induced shRNA knockdown)
[11] = 2.5 µM, library screen: screen2, EWS-FLI1 expression: high (no doxycycline)
[12] = 2.5 µM, library screen: screen2, EWS-FLI1 expression: low (doxycycline-induced shRNA knockdown)

Measured: cell viability (log2)

N#CC(C#N)=Cc1ccc(O)cc1
inactive: [1] 0.0481 | [2] 0.0237 | [3] 0.0596 | [4] 0.0262 | [5] 0.0426 | [6] 0.0755 | [7] 0.0734 | [8] 0.0191

COc1cc(C=C(C#N)C#N)cc(O)c1O
inactive: [9] 0.15 | [10] 0.104 | [11] 0.12 | [12] 0.124

N#CC(C#N)=Cc1ccc([N+](=O)[O-])c(O)c1
0.311: [3]
0.298: [1]
inactive: [2] 0.0132 | [4] -0.0619 | [9] 0.0683 | [10] 0.016
active: [5] -0.131 | [6] -0.169 | [11] -0.559 | [12] -0.298 | [7] -0.408 | [8] -0.158

N#CC(C#N)=Cc1cc(O)c(O)c([N+](=O)[O-])c1
0.283: [3]
inactive: [1] 0.235 | [2] -0.0184 | [4] 0.00958 | [6] -0.0107 | [8] 0.176
active: [5] -0.167 | [7] -0.153

N#CC(C#N)=Cc1ccc(O)c(O)c1
inactive: [1] 0.0488 | [2] -0.0484 | [3] 0.042 | [4] -0.0954 | [9] 0.172 | [10] 0.124 | [5] 0.0531 | [6] -0.000697 | [11] 0.143 | [12] 0.061 | [7] -0.0656 | [8] 0.016

N#CC(C#N)=Cc1cc(O)c(O)c(O)c1
inactive: [1] -0.0494 | [2] 0.0428 | [3] 0.0608 | [4] -0.0659 | [9] 0.269 | [10] 0.131 | [5] -0.0151 | [6] 0.0163 | [11] 0.19 | [12] 0.0774 | [7] 0.0348 | [8] 0.1

C[N+](C)(C)CCOC(=O)CBr
inactive: [9] 0.173 | [10] 0.097 | [11] 0.0892 | [12] 0.139

COc1ccc2c(c[n+](C)c3c4cc5c(cc4ccc23)OCO5)c1OC
inactive: [9] 0.273 | [10] 0.121 | [11] 0.106 | [12] 0.0124

CN1CC[C@@]23CCCC[C@@H]2[C@@H]1Cc1ccc(O)cc13
inactive: [9] 0.228 | [10] 0.105 | [11] 0.167 | [12] 0.081

C[C@]12CCC(=O)C=C1CCc1ccc(O)cc12
inactive: [3] 0.081 | [4] -0.029 | [5] 0.111 | [6] 0.113

CC(C)c1cc2c(c(O)c1O)[C@@]1(C(=O)O)CCCC(C)(C)[C@@H]1CC2
inactive: [3] 0.0242 | [4] 0.0347 | [5] 0.115 | [6] 0.191

CCC(C)C(=O)OC1CC2(C)C(c3ccoc3)OC(=O)CC23OC2(C)OC34C(OC(=O)C(C)C)C3(O)C(OC(=O)C5(C)OC5C)C5(C)CC3(O)C(C)(C5CC(=O)OC)C14O2 (stereo not given)
inactive: [3] 0.108 | [4] -0.0058 | [5] 0.0939 | [6] 0.12

C[C@H]1O[C@@H](O[C@H]2[C@@H](O)C[C@H](O[C@H]3[C@@H](O)C[C@H](O[C@H]4CC[C@@]5(C)[C@H](CC[C@@H]6[C@@H]5CC[C@]5(C)[C@@H](C7=CC(=O)OC7)[C@@H](O)C[C@]65O)C4)O[C@@H]3C)O[C@@H]2C)C[C@H](O)[C@@H]1O
active: [3] -0.13 | [4] -0.332 | [5] -1.73 | [6] -1.76

CC(=O)O[C@H]1C[C@@H]2CC[C@@H]3[C@H](CC[C@@]4(C)[C@H]3C[C@H]([N+]3(C)CCCCC3)[C@@H]4OC(C)=O)[C@@]2(C)C[C@@H]1[N+]1(C)CCCCC1
inactive: 0.103 µM, library screen: screen3, EWS-FLI1 expression: high (no doxycycline) 0.0285 | 0.103 µM, library screen: screen3, EWS-FLI1 expression: low (doxycycline-induced shRNA knockdown) 0.0357 | [9] 0.133 | [10] 0.105 | 0.308 µM, library screen: screen3, EWS-FLI1 expression: high (no doxycycline) 0.115 | 0.308 µM, library screen: screen3, EWS-FLI1 expression: low (doxycycline-induced shRNA knockdown) 0.051 | 0.926 µM, library screen: screen3, EWS-FLI1 expression: high (no doxycycline) 0.183 | 0.926 µM, library screen: screen3, EWS-FLI1 expression: low (doxycycline-induced shRNA knockdown) 0.0779 | [11] 0.145 | [12] 0.0752 | 2.8 µM, library screen: screen3, EWS-FLI1 expression: high (no doxycycline) 0.112 | 2.8 µM, library screen: screen3, EWS-FLI1 expression: low (doxycycline-induced shRNA knockdown) 0.0286 | 8.3 µM, library screen: screen3, EWS-FLI1 expression: high (no doxycycline) 0.106 | 8.3 µM, library screen: screen3, EWS-FLI1 expression: low (doxycycline-induced shRNA knockdown) 0.0203 | 25 µM, library screen: screen3, EWS-FLI1 expression: high (no doxycycline) 0.16 | 25 µM, library screen: screen3, EWS-FLI1 expression: low (doxycycline-induced shRNA knockdown) 0.0865

CO[C@H]1C[C@H](O[C@H]2CC[C@@]3(C)[C@H](CC[C@@H]4[C@@H]3CC[C@]3(C)[C@@H](C5=CC(=O)OC5)[C@@H](OC(C)=O)C[C@]43O)C2)O[C@@H](C)[C@@H]1O
active: [3] -0.578 | [4] -1.73 | [5] -3.54 | [6] -4.25

C[C@]12CC[C@H](O)C[C@H]1CC[C@@H]1[C@@H]2CC[C@]2(C)[C@@H](C3=CC(=O)OC3)[C@@H](O)C[C@]12O
inactive: [3] 0.0825 | [4] 0.115 | [5] 0.137 | [6] 0.0999

CC(=O)OC1CC(OC2C(O)CC(OC3C(O)CC(OC4CCC5(C)C(CCC6C5CC(O)C5(C)C(C7=CC(=O)OC7)CCC65O)C4)OC3C)OC2C)OC(C)C1OC1OC(CO)C(O)C(O)C1O (stereo not given)
inactive: [3] 0.0557 | [4] -0.286
active: [5] -2.91 | [6] -3.01

CC(=O)O[C@@H]1CC[C@@]2(C)[C@@H](CC[C@@H]3[C@@H]2CC[C@]2(C)C(=O)CC[C@@H]32)C1
inactive: [3] 0.0923 | [4] 0.0254 | [5] 0.0362 | [6] 0.0893

CC(=O)OC1CCC2(C)C(CCC3C2CCC2(C)C(C4=CC(=O)OC4)C(OC(C)=O)CC32O)C1 (stereo not given)
active: [5] -2.02 | [6] -2.26
inactive: [3] -0.0585 | [4] -0.416

NS(=O)(=O)c1ccc2c(c1)CNCC2
inactive: [9] 0.162 | [10] 0.085 | [11] 0.143 | [12] 0.0805

CC[S+]([O-])CCSP(=O)(OC)OC (stereo not given)
inactive: [3] 0.119 | [4] 0.0126 | [5] 0.119 | [6] 0.0247

NC(=O)c1cc([N+](=O)[O-])cc([N+](=O)[O-])c1
inactive: 0.025 µM, library screen: screen2, EWS-FLI1 expression: high (no doxycycline) 0.148 | 0.025 µM, library screen: screen2, EWS-FLI1 expression: low (doxycycline-induced shRNA knockdown) 0.069 | [3] 0.071 | [4] 0.00829 | [9] 0.134 | [10] 0.0542 | [5] 0.16 | [6] 0.158 | [11] 0.195 | [12] 0.121 | 25 µM, library screen: screen2, EWS-FLI1 expression: high (no doxycycline) 0.244 | 25 µM, library screen: screen2, EWS-FLI1 expression: low (doxycycline-induced shRNA knockdown) 0.114
